Data reported in PubChem BioAssay (NCATS).
Results filed as inconclusive are left out. Activity calls are given as the source filed them. Unless noted, calls come from the whole dose curve; as a rule, active = well fitted curve in either direction with a large enough effect (not every such curve was filed as active); inconclusive = small, poorly fitted or top-dose-only effect, or another doubt; inactive = flat fitted curve, though single readings scatter.

Columns and labels:
[1] = molecular target: Lysosomal acid glucosylceramidase (Homo sapiens) (UniProt P04062); experiment: Glucocerebrosidase-p2 (AID 348; in the data active = potency below about 10 µM; note: potency is the fitted concentration of half-maximal effect); conditions: purified GBA, blue fluorogenic substrate, 40 min
Method in brief: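 Compounds titrated from 0.6 nM upwards against 0.2 nM enzyme in pH 5.9 citric acid/KH2PO4, taurocholate, tween-20; blue fluorogenic substrate 80 uM, 40 min room temperature, stopped and read Ex 365/Em 440 for AC50.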

[2] = AP1 Signaling Pathway (AID 357); conditions: ME-180 AP-1-bla reporter, EGF-induced, beta-lactamase ratio, 5 h; at 7.69 µM (top of the series) unless noted; note: % is set by controls: 0 for no effect and ±100 for the full control effect
Method in brief: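 ME-180 cells with beta-lactamase reporter under AP-1 response element, stimulated with EC50 EGF; compounds tested in titration series, 5 h at 37 °C. CCF4 substrate added 2.5 h at room temperature; 460/530 nm emission ratio gave %activity and AC50.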

[3] = molecular target: Cytochrome P450 1A2 (Homo sapiens) (UniProt P05177); experiment: p450-cyp1a2 (AID 410; calls by dose curve; note: potency is the fitted concentration of half-maximal effect;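 for activity change, negative = inhibition: -100% = full effect of reference inhibitor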); conditions: recombinant CYP1A2, luciferin-ME demethylation, luminescence; series mostly up to 57 µM
Method in brief: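 Human CYP1A2 (20nM) demethylated Luciferin-ME at its Km (100uM) in 100mM KPO4. After 10 min compound preincubation, NADPH regeneration ran the reaction 60 min at room temperature. Luciferin was read by luminescence, normalized to 57 uM furafylline.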

[4] = NFAT Signaling Pathway (AID 444); conditions: Jurkat NFAT-bla M1, carbachol, beta-lactamase ratio, 5 h; at 7.69 µM (top of the series) unless noted;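 note: carbachol stimulus at about its EC50 of 1 µM final; % is set by controls: 0 for no effect and ±100 for the full control effect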
Method in brief: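 Jurkat cells with NFAT-driven β-lactamase reporter and co-expressed M1 receptor, stimulated with carbachol (final 1 uM, ~EC50), compound titration, 5 h at 37 °C. CCF4 loaded 1 h at RT; 460/530 nm ratio gave %activity and AC50.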

[5] = Stat Signaling Pathway (AID 446); conditions: ME-180 SIE beta-lactamase reporter, IL-6 stimulated, 5 h; at 7.69 µM (top of the series) unless noted;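 note: ME-180 cervical cancer cells given 40 pM IL-6 alongside compound; SIE-controlled beta-lactamase reporter measured as 460/530 nm FRET emission ratio; % is set by controls: 0 for no effect and ±100 for the full control effect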
Method in brief: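 Reporter line: ME-180 cervical carcinoma, SIE-beta-lactamase. Treatment: compound with 40 pM IL-6, 5 hrs, 37 C, in low-serum OPTI-MEM with 10 mM HEPES pH 7.3. Detection: 460/530 nm fluorescence.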

[6] = molecular target: Glucocorticoid receptor (Homo sapiens) (UniProt P04150); experiment: GR-EFC Redistribution (AID 451; calls by dose curve; note: potency is the fitted concentration of half-maximal effect); conditions: CHO-K1 GR-EFC translocation, beta-gal luminescence, 2 h
Method in brief: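 CHO-K1 cells expressing nuclear EA and GR-ED fragments of b-gal; compounds titrated up to 46 uM final, 2 h at 37 C. GR nuclear translocation read as complemented b-gal luminescence after 1 h RT detection.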

[7] = molecular target: Mitogen-activated protein kinase 10 (Mus musculus) (UniProt Q61831); experiment: JNK3 AlphaScreen Assay (AID 530); conditions: JNK3 lysate, c-Jun phosphorylation; series mostly up to 57.1 µM;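 note: kinase came from lysate of stimulated human HepG2 cells; signal reports phosphorylation of biotinylated GST-cJun 1-79 at Ser73 with 10 µM ATP; % is set by controls: 0 for no effect and ±100 for the full control effect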
Method in brief: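 qHTS format: compounds tested as titrations against IL-1beta/TNF-alpha-activated HepG2 lysate JNK3 with biotin-GST-cJun substrate and 10 uM ATP at room temperature. Loss of anti-phospho-cJun AlphaScreen signal indicates inhibition.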

[8] = molecular target: Cytochrome P450 3A4 (Homo sapiens) (UniProt P08684); experiment: qHTS Assay for Inhibitors and Substrates of Cytochrome P450 3A4 (AID 884; active = well fitted curve in the direction sought with a large enough effect; an effect the other way counts as inactive or inconclusive; note: potency is the fitted concentration of half-maximal effect; nearly all actives have a fitted effect of over 50% in size); conditions: recombinant CYP3A4, Luciferin-PPXE luminescence; series mostly up to 57.1 µM
Method in brief: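 20 nM human CYP3A4 with 25 uM Luciferin-PPXE (at KM) in 200 mM KPO4, preincubated 10 min with compound; NADPH regeneration started a 60 min RT reaction. Luciferin detected by luminescence, normalized to 57 uM ketoconazole as full inhibition.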

[9] = molecular target: Cytochrome P450 3A4 (Homo sapiens) (UniProt P08684); experiment: qHTS Assay for Activators of Cytochrome P450 3A4 (AID 885; active = well fitted curve in the direction sought with a large enough effect; an effect the other way counts as inactive or inconclusive; note: nearly all actives have a fitted effect of over 65% in size); conditions: recombinant CYP3A4, Luciferin-PPXE luminescence, 60 min; series mostly up to 57.1 µM
Method in brief: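 Signal was normalized against complete inhibition by 57 uM ketoconazole. The reaction used 20nM CYP3A4 with 25uM Luciferin-PPXE, 10-min compound preincubation and a 60-min NADPH-supported step at RT.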

[10] = qHTS Assay for Lipid Storage Modulators (AID 1519; calls by dose curve); conditions: Drosophila S3 cells, BODIPY lipid droplet/cell ratio, laser cytometry, cells loaded with oleic acid; for activity change, negative = inhibition: at 57.5 µM (top of the series)
Method in brief: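 Cells seeded at 5,000 per well were treated with compounds over a concentration series and loaded with oleic acid (400 uM, as added). Lipid droplet fluorescence (488 nm excitation, 500-530 nm channel) was read by laser-scanning cytometry and normalized to 20 uM Triacsin C.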

[11] = molecular target: Cytochrome P450 2D6 (Homo sapiens) (UniProt P10635); experiment: qHTS Assay for Inhibitors and Substrates of Cytochrome P450 2D6 (AID 891; active = well fitted curve in the direction sought with a large enough effect; an effect the other way counts as inactive or inconclusive; note: potency is the fitted concentration of half-maximal effect; nearly all actives have a fitted effect of over 60% in size); conditions: recombinant CYP2D6, luciferin-ME EGE luminescence; series mostly up to 57.1 µM
Method in brief: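 Human CYP2D6 (5 nM) with 30 uM Luciferin-ME EGE (at Km) in 100 mM KPO4, compound preincubated 10 min, then NADPH regeneration system for 60 min at room temperature. Luciferin read by luminescence; normalized to 1.43 uM quinidine.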

[12] = Confirmation and Secondary Assay for Modulators of Hemoglobin Beta Chain Splicing at IVS2 654 locus (AID 910; active = well fitted curve in the direction sought with a large enough effect; an effect the other way counts as inactive or inconclusive;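 note: HeLa cells stably carrying EGFP split by mutant beta-globin IVS2-654 intron; % of control where 0% means no effect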); conditions: HeLa EGFP-654 splicing reporter, GFP fluorescence, 48 h; series mostly up to 38.3 µM
Method in brief: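 HeLa cells stably expressing EGFP interrupted by β-globin IVS2-654 intron, seeded overnight in Opti-MEM/2% FCS, then treated 2 days at 37 °C. Restored splicing read as total peak GFP intensity per well by laser scanning cytometry (488 nm excitation, 500–520 nm emission); 500 nM antisense PNA as control.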

[13] = molecular target: Ubiquitin carboxyl-terminal hydrolase 1 (Homo sapiens) (UniProt O94782); experiment: Inhibitors of USP1/UAF1: Pilot qHTS (AID 504865; active = well fitted curve in the direction sought with a large enough effect; an effect the other way counts as inactive or inconclusive; note: potency is the fitted concentration of half-maximal effect; nearly all actives have a fitted effect of over 35% in size); conditions: purified USP1/UAF1, Ub-rhodamine cleavage fluorescence; series mostly up to 54.9 µM
Method in brief: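 1nM USP1/UAF1 + cpd, 15 min RT; start w/ Ub-Rho 150nM final; kinetic FL 480/540 nm, 6 reads q60 s. Buffer 50mM HEPES pH 7.8, 0.5mM EDTA, 1mM TCEP, 0.01% Tween-20, 0.1 mg/ml BSA.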

[14] = molecular target: Glucocorticoid receptor (Homo sapiens) (UniProt P04150); experiment: GR-GFP Redistribution (AID 450;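 active = compounds whose dose series gives a full or clear partial fitted curve of increased nuclear translocation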; note: potency is the fitted concentration of half-maximal effect); conditions: U2OS GR-GFP nuclear translocation, laser cytometry, 2 h
[15] = molecular target: 3',5'-cyclic-AMP phosphodiesterase 4B (Homo sapiens) (UniProt Q07343); experiment: qHTS Assay for Inhibitors of PDE-IV (AID 607; active = well fitted activation curve with a large enough effect in the main read-out, with a control signal flat, not every such curve was filed as active; note: % of control where 0% means no effect); conditions: HEK293 ACTOne CNG channel cells, membrane potential fluorescence; series mostly up to 22.9 µM
Method in brief: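 Cell-based read-out of cAMP via a modified cyclic nucleotide-gated channel and membrane potential dye (535/590 nm) in HEK293 cells expressing PDE4 endogenously. Compounds tested up to 22.9 uM final; 100 uM RO 20-1724 reference.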

[16] = Confirmation and Secondary Assay for Modulators of Hemoglobin Beta Chain Splicing at IVS2 705 locus (AID 930; active = well fitted curve in the direction sought with a large enough effect; an effect the other way counts as inactive or inconclusive;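 note: HeLa cells stably expressing the EGFP-705 splicing reporter; GFP fluorescence per well restored by corrected splicing of the IVS2-705 intron in EGFP; % of control where 0% means no effect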); conditions: HeLa EGFP-705 splicing reporter, GFP fluorescence, 48 h; series mostly up to 38.3 µM
Method in brief: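 Secondary splice-site specificity test uses HeLa expressing CMV-driven EGFP interrupted by IVS2-705; cells were treated 2 days at 37C with 500 nM antisense PNA as positive control.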

[17] = molecular target: Cytochrome P450 2C19 (Homo sapiens) (UniProt P33261); experiment: qHTS Assay for Inhibitors and Substrates of Cytochrome P450 2C19 (AID 899; active = well fitted curve in the direction sought with a large enough effect; an effect the other way counts as inactive or inconclusive; note: potency is the fitted concentration of half-maximal effect; nearly all actives have a fitted effect of over 60% in size); conditions: recombinant CYP2C19, luciferin-H EGE luminescence; series mostly up to 57.1 µM
Method in brief: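 5 nM human CYP2C19 with 10uM Luciferin-H EGE (at KM) in 50mM KPO4, compound preincubated 10 min at 37C, then NADPH regeneration for 60 min at 37C. Luciferin read by luminescence after detection reagent; normalized to 57uM ketoconazole as full inhibition.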

[18] = measured here: cell count channel max response
[19] = measured here: lipid channel max response

Chain of Cytochrome P450 3A4 (Homo sapiens) (P08684 whole entry, looked up): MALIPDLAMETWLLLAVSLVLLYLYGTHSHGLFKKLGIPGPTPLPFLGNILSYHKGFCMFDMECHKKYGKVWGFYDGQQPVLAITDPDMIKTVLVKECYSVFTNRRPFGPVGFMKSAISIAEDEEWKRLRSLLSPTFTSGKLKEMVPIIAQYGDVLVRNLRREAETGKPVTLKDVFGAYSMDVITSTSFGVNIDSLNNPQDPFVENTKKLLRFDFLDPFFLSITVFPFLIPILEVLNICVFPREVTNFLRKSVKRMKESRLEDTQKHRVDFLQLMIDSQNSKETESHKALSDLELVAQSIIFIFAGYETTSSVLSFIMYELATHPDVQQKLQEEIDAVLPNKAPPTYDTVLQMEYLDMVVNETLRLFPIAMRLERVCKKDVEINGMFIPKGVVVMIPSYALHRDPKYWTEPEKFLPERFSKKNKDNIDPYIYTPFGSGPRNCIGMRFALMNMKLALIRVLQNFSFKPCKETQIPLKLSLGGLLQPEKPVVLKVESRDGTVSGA
Chain of Lysosomal acid glucosylceramidase (Homo sapiens) (P04062 whole entry, looked up): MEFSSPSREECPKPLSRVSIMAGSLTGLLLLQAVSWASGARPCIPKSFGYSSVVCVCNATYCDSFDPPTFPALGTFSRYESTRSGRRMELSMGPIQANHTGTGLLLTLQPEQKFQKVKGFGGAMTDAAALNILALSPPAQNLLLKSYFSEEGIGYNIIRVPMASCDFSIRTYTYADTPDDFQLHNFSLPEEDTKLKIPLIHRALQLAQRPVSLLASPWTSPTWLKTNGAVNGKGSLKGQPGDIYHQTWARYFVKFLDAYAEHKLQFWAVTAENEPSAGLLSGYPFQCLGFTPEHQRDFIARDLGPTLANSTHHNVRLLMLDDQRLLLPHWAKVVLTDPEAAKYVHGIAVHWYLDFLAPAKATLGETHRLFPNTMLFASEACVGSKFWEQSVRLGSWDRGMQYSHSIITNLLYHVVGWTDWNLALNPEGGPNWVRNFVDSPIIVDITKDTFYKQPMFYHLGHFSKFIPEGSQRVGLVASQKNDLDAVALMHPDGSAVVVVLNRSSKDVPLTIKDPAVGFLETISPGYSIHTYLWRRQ
Chain of Glucocorticoid receptor (Homo sapiens) (P04150 whole entry, looked up, the tested form may be a part): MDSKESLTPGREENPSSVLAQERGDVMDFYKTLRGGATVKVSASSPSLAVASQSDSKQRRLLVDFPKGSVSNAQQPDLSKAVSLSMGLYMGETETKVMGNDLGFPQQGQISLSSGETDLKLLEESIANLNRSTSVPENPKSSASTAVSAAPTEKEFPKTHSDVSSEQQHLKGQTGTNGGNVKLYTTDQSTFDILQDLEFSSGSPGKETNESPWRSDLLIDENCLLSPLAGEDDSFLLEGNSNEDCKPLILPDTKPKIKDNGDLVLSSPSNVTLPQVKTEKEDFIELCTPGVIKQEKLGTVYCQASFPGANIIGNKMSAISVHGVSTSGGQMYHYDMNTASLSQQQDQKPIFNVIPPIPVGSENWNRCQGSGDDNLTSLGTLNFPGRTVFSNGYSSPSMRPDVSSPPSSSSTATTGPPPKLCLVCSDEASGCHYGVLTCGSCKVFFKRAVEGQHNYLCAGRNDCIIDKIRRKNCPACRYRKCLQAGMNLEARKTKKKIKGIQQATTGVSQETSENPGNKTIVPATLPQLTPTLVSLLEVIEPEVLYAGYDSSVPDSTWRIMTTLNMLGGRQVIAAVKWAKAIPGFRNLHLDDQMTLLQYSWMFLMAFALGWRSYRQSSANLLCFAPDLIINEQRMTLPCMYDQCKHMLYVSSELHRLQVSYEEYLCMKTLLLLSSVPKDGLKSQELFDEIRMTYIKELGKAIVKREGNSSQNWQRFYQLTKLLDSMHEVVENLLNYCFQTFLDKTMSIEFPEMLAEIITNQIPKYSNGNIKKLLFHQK
Chain of 3',5'-cyclic-AMP phosphodiesterase 4B (Homo sapiens) (Q07343 whole entry, looked up): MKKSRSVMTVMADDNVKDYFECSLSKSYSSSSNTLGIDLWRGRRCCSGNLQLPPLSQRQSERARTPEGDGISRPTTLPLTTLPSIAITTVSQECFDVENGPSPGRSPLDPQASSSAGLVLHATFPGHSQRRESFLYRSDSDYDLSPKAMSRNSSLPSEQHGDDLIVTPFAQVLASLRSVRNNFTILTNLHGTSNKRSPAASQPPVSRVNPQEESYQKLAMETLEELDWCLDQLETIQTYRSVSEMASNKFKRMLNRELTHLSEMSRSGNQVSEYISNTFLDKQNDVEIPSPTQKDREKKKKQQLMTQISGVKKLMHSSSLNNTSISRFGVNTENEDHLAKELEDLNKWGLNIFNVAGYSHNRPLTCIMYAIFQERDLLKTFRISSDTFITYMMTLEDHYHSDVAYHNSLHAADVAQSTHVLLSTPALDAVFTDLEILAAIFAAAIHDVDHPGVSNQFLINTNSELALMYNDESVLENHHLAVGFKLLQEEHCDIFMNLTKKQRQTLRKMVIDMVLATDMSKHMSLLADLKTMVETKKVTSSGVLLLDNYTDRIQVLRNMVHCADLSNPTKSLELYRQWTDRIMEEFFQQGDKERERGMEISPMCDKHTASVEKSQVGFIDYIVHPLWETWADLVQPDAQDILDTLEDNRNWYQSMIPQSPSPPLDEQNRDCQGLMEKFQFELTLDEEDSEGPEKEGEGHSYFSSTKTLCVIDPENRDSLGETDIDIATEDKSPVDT
Chain of Cytochrome P450 1A2 (Homo sapiens) (P05177 whole entry, looked up): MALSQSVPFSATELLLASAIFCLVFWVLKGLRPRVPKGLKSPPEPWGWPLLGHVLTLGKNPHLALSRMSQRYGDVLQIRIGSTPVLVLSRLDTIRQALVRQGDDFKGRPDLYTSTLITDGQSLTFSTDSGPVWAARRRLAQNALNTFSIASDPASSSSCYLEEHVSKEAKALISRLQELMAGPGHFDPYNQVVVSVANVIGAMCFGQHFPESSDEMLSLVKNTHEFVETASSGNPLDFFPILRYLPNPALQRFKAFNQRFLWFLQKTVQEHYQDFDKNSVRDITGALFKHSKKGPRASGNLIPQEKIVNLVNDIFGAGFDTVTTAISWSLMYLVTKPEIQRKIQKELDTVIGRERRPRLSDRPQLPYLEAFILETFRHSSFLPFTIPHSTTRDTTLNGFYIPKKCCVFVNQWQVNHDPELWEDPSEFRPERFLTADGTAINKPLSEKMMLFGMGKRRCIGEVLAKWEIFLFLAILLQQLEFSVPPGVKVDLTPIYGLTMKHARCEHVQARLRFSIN
Chain of Cytochrome P450 2C19 (Homo sapiens) (P33261 whole entry, looked up): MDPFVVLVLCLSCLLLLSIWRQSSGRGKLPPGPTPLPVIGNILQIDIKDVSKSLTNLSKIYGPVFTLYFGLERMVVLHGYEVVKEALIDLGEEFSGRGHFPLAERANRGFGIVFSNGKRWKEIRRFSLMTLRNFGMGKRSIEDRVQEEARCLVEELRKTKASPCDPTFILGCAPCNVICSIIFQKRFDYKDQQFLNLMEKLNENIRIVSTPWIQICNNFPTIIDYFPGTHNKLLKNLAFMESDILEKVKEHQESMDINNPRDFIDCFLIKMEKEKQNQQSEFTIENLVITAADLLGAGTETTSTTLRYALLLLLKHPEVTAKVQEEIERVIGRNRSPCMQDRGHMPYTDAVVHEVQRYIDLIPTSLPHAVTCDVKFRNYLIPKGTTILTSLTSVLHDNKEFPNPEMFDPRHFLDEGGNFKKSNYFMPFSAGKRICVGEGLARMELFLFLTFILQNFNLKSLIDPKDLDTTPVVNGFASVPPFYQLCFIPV
Chain of Ubiquitin carboxyl-terminal hydrolase 1 (Homo sapiens) (O94782 whole entry, looked up): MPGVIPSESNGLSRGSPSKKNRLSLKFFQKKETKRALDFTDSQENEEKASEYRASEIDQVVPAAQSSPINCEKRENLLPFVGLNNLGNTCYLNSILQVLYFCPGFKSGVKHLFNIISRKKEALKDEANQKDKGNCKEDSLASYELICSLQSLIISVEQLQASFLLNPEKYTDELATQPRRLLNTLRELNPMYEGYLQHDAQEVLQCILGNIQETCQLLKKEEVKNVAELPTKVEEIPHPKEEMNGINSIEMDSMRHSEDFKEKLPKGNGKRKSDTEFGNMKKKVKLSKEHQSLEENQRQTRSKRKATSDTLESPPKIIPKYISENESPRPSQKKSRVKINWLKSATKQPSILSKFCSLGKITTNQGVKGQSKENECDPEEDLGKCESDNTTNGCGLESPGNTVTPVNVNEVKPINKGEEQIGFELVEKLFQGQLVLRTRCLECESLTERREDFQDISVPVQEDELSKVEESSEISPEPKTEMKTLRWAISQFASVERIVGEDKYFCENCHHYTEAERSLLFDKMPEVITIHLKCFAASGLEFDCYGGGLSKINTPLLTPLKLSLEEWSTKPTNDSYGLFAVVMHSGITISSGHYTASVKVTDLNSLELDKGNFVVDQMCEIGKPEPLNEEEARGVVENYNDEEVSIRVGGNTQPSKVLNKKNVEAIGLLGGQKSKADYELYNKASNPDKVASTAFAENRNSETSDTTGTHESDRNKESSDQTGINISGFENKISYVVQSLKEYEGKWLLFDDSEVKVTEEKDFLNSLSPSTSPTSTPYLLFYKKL
Chain of Cytochrome P450 2D6 (Homo sapiens) (P10635 whole entry, looked up): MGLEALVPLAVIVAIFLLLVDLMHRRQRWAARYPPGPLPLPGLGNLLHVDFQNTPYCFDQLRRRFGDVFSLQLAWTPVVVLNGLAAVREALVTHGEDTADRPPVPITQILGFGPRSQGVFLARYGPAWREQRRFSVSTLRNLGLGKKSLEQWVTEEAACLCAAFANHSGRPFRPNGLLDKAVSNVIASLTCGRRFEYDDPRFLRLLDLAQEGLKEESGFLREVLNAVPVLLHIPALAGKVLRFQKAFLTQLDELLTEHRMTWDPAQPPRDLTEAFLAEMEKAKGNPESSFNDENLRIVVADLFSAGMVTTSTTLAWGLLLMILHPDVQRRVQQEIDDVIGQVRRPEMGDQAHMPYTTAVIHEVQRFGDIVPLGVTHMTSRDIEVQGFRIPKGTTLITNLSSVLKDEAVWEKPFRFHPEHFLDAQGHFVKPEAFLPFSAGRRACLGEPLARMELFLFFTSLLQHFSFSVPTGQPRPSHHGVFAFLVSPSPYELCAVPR

COc1ccc(C(=O)N2CCC3(CCCN(C(=O)Nc4cccc(C#N)c4)C3)CC2)cc1
7.45%: max response [10, 19]
0.951%: max response [10, 18]
inactive: Potency [1] > 11.4 µM | activity change, negative = inhibition [2] -23.2% | activity change, negative = inhibition [4] -8.43% | activity, negative = inhibition [5] 8.74% | Potency [6] > 46 µM | Potency [7] | Potency [9] | activity change, negative = inhibition [10] 3.86%
active: Potency [3] 15.8 µM | Potency [8] 6.31 µM

COc1ccccc1-c1nccc(NCc2cccc(C)c2)n1
-23.8%: max response [10, 19]
active: Potency [3] 0.631 µM | Potency [8] 6.31 µM | Potency [11] 1.58 µM | Potency [13] 22.4 µM
inactive: Potency [1] > 11.4 µM | activity change, negative = inhibition [2] -2.08% | activity change, negative = inhibition [4] -5.48% | Potency [6] > 46 µM | Potency [7] | Potency [9] | Potency [12] | activity change, negative = inhibition [10] -4.4%
-19.8%: max response [10, 18]

Cc1cnc(CNc2ccnc(-c3ccc(N(C)C)cc3)n2)cn1
active: Potency [3] 2.51 µM
inactive: Potency [1] > 11.4 µM | activity change, negative = inhibition [2] 8.41% | activity change, negative = inhibition [4] -1.95% | Potency [14] > 46 µM | Potency [6] > 46 µM | Potency [7] | Potency [15] | Potency [9] | Potency [12] | outcome [16] | activity change, negative = inhibition [10] 8.28%
1.54%: max response [10, 19]
-9.25%: max response [10, 18]

N#CCCn1c(=O)c(-c2ccc(Cl)cc2)nc2cnc(Oc3cccc(Cl)c3)nc21
10.2%: max response [10, 19]
inactive: Potency [1] > 11.4 µM | activity change, negative = inhibition [2] 23.4% | Potency [3] | activity change, negative = inhibition [4] 14.7% | Potency [14] > 9.22 µM | Potency [6] > 46 µM | Potency [7] | Potency [15] | activity change, negative = inhibition [10] 4.13%
4.81%: max response [10, 18]

O=C(Nc1cccc(F)c1)N1CCCC2(CCN(C(=O)c3cc(C(F)(F)F)cc(C(F)(F)F)c3)CC2)C1
17.1%: max response [10, 19]
12.9%: max response [10, 18]
active: Potency [3] 12.6 µM
inactive: Potency [1] > 11.4 µM | activity change, negative = inhibition [2] -25.5% | activity change, negative = inhibition [4] 23.3% | activity, negative = inhibition [5] -17.6% | Potency [7] | Potency [9] | activity change, negative = inhibition [10] 0.997%

CN(C)c1ccc(-c2ccc3ncnc(NCc4ccccc4)c3c2)cc1
-18.1%: max response [10, 18]
-15.6%: max response [10, 19]
inactive: Potency [1] > 11.4 µM | activity, negative = inhibition [5] -1.76% | Potency [14] > 46 µM | Potency [6] > 46 µM | Potency [15] | Potency [9] | outcome [16] | activity change, negative = inhibition [10] 2.65%
active: Potency [3] 0.501 µM | Potency [8] 2.51 µM | Potency [17] 7.94 µM

Cc1cccc(CNc2ncnc3ccc(-c4cccc(NS(C)(=O)=O)c4)cc23)c1
-18.6%: max response [10, 19]
inactive: Potency [1] > 11.4 µM | activity change, negative = inhibition [4] 12.3% | activity, negative = inhibition [5] -1.79% | Potency [14] > 46 µM | Potency [6] > 46 µM | Potency [7] | Potency [15] | Potency [12] | outcome [16] | activity change, negative = inhibition [10] -4.87%
-15.4%: max response [10, 18]
